Calb FLC = C. albicans growth modulation with fluconazole; C. albicans CaCi-2 (fluconazole-resistant clinical isolate) + fluconazole, Alamar Blue growth, 48 h; actives 0.57% (n = 300,000); AID 1979; growth inhibition, % (no concentration beside the values);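 active = growth inhibition above about 58% in most replicates, limit read from the data, passing the limit was not always enough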;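 note: all wells also contain fluconazole at 8 µg/ml as a sub-toxic cotreatment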
697 NFkB inh = inhibitors of the PMA/ionomycin-induced NF-kB reporter in 697 B cells | 697 B-cell NF-kB luciferase reporter, 16 h | inhibition, % at 4 µM | actives 0.33% (n = 330,000); in the data active = inhibition above about 35%
Jurkat NFkB inh = lowers PMA/ionomycin-induced NF-kB signal in Jurkat cells; PMA/ionomycin-induced NF-kB luciferase reporter, luminescence; inhibition, % at 4 µM; actives 0.53% (n = 330,000); in the data active = inhibition above about 50%
Shn3 inh set2 = reduces Shn3 3'UTR luciferase signal in osteoblasts | Clone20 osteoblast Shn3 3'UTR firefly luciferase, 24 h | inhibition, % at 12.5 µM | actives 0.52% (n = 360,000);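 active = mean inhibition of at least 75% with every replicate also reaching 75%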
Beta apoptosis = blocks beta cell apoptosis | INS-1E cytokine-induced death, ATP luminescence, 48 h; percent of positive-control rescue, neutral wells zero | protection from apoptosis, % (no concentration beside the values) | actives 0.8% (n = 300,000);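 active = Every replicate reaches about 75%, or at least half do and their mean reaches it too, limit read from the data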;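 note: higher means more ATP so stronger rescue from cytokine killing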
Jurkat NFkB conf = lowers PMA/ionomycin-induced NF-kB signal in Jurkat cells; inhibition, % at 4 µM; Jurkat NF-kB luciferase, 16 h; actives 27% (n = 2,700); AID 435020; shares compounds with Jurkat NFkB inh;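 active = inhibition reaching about 45% at 4 µM in either replicate, limit read from the data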
697 NFkB conf = inhibitors of the PMA/ionomycin-induced NF-kB reporter in 697 B cells, retest; shares compounds with 697 NFkB inh; AID 449746; actives 35% (n = 2,000); inhibition, % at 4 µM; 697 B-cell NF-kB luciferase, 16 h; in the data active = inhibition mostly above about 28%, no sharp cut-off; inactive = mostly below about 22%
Of the large screens only hits and unclear results are named; the others gave an inactive call (follow-up assays come after a bar, where shown). The list is not random: actives were taken first. Their share in the collection is about 2%.

O=P(O)(O)Cc1c(Cl)cccc1Cl	none
C[n+]1c2ccccc2nc2ccc(NCCO)cc21	none
COc1cc2c(c(OC)c1OC)-c1ccc(O)c(=O)cc1C(NC(C)=O)CC2 (centres undefined)	Jurkat NFkB inh 55.2 | Jurkat NFkB conf inactive
CN(C)C(=O)O/N=C(\N)COc1ccc(C(C)(C)C)cc1	Jurkat NFkB inh 60.0 | Jurkat NFkB conf inactive
COC(=O)C1=C(c2cccc(OCc3ccccc3)c2)C[C@@H]2CC[C@H]1N2C(=O)NCCc1ccc(F)cc1	none (no result: Calb FLC)
CC12CCC(O)CC1CCC1C2CCC2(C)C(C3=CC(=O)OC3)CCC12O (centres undefined)	none (no result: Calb FLC, 697 NFkB inh, Jurkat NFkB inh, Beta apoptosis)
CC(C)(C)NC(=O)CN1CCCN(C(=O)COc2ccc(Cl)c3ccccc23)CC1	none (no result: Calb FLC)
CNc1ccc2nc3ccccc3[n+](C)c2c1	Jurkat NFkB inh 81.1, Beta apoptosis 93.4 | Jurkat NFkB conf inactive
Cc1ccc(-c2cc(-c3ccc(C)cc3)[n+](-c3ccc(C(=O)O)cc3)c(-c3ccc(C)cc3)c2)cc1	none
COP(=S)(OC)SCn1nnc2ccccc2c1=O	none (no result: Calb FLC, 697 NFkB inh, Jurkat NFkB inh, Beta apoptosis)
Cc1nc2c(=O)n(C)c(=O)nc-2n(C)n1	Jurkat NFkB inh 55.8, Shn3 inh set2 98.1, Beta apoptosis 105.9 | Jurkat NFkB conf 99.7
O=C(Cc1ccccc1)N1CCN(Cc2cccnc2)CC1	none
Fc1cccc(C2NCCc3[nH]cnc32)c1 (centres undefined)	none
CCc1ccc(N2C(=O)NC(=O)C(Cc3ccc(OC)cc3OC)C2=O)cc1 (centres undefined)	none
Nc1c2c(nc3sc4c(c13)CCCC4)CCCCC2	none | Jurkat NFkB conf inactive
C[C@@H]1O[C@@H](O[C@H]2C[C@@H](O)[C@]3(CO)[C@@H]4C(CC[C@]3(O)C2)[C@@]2(O)CC[C@H](C3COC(=O)C3)[C@@]2(C)C[C@H]4O)[C@H](O)[C@H](O)[C@H]1O (some centres undefined)	Jurkat NFkB inh 95.0 (no result: Calb FLC) | Jurkat NFkB conf 67.0 | 697 NFkB conf inactive
CC(=O)OC(C)(C)/C=C/C(=O)[C@](C)(O)C1[C@H](O)C[C@@]2(C)C3CC=C4C(C[C@H](O)C(=O)C4(C)C)[C@]3(C)C(=O)C[C@]12C (some centres undefined)	697 NFkB inh 55.7, Jurkat NFkB inh 92.4 (no result: Calb FLC) | Jurkat NFkB conf 61.8 | 697 NFkB conf 71.0
C=C1C(=O)O[C@@H]2C[C@@H](C)[C@@H]3C4OC4C(=O)[C@@]3(C)[C@@H](O)[C@H]12 (some centres undefined)	Calb FLC 76.8, Jurkat NFkB inh 57.9, Beta apoptosis 104.5 | Jurkat NFkB conf inactive | 697 NFkB conf inactive
CC(=O)OC1=CC[C@H]2[C@@H]3CC[C@H]4C[C@H](OC(C)=O)[C@@H](OC(C)=O)C[C@]4(C)[C@H]3CC[C@]12C	none (no result: Calb FLC)
N#CC12CNCC1CN=N2 (centres undefined)	none (no result: 697 NFkB inh, Jurkat NFkB inh, Beta apoptosis)
CC(C)c1oc(=O)cc2c1[C@@H](O)[C@H]1OC(=O)[C@@]3(C)C[C@@H](O)[C@@H](O)[C@@]2(C)C13 (some centres undefined)	Jurkat NFkB inh 90.1 | Jurkat NFkB conf 90.5 | 697 NFkB conf inactive
CCOP(=O)(OCC)C(O)c1ccc2c(c1)OCO2 (centres undefined)	none
CN1c2ccc([N+](=O)[O-])cc2CC2(C(=O)NC(=O)N(c3ccc(Br)cc3)C2=O)C1c1ccccc1 (centres undefined)	none (no result: Beta apoptosis)
CC(=O)O[C@H]1C(=O)[C@@]2(C)C([C@H](OC(=O)c3ccccc3)[C@]3(O)C[C@H](OC(=O)[C@H](O)[C@@H](NC(=O)Cc4ccccc4)c4ccccc4)C(C)=C1C3(C)C)[C@]1(OC(C)=O)CO[C@@H]1C[C@@H]2O (some centres undefined)	Jurkat NFkB inh 61.7 | Jurkat NFkB conf 62.5
COC1C(O)C(C)OC(OC2CCC3(C)C(CCC4C3C(O)CC3(C)C(C5=CC(=O)OC5)CCC43O)C2)C1O (centres undefined)	none (no result: Calb FLC, 697 NFkB inh, Jurkat NFkB inh, Beta apoptosis)
C[C@]12CC[C@H](O)C[C@H]1CC[C@@H]1[C@@H]2CC[C@]2(C)[C@@H](C3=CC(=O)OC3)CC[C@]12O	Jurkat NFkB inh 101.1 (no result: Calb FLC) | Jurkat NFkB conf 91.4
Cc1ccc(C[n+]2c(-c3ccc(C)cc3)cc(-c3ccc(C)cc3)cc2-c2ccc(C)cc2)cc1	Jurkat NFkB inh 98.8, Shn3 inh set2 91.6, Beta apoptosis 117.9 | Jurkat NFkB conf 67.2
C[C@H]1CCC/C=C/C2C[C@H](O)CC2[C@H](O)/C=C/C(=O)O1 (some centres undefined)	697 NFkB inh 71.1, Jurkat NFkB inh 98.1, Shn3 inh set2 93.7, Beta apoptosis 99.5 (no result: Calb FLC) | Jurkat NFkB conf inactive | 697 NFkB conf 80.7
CN1/C(=C\C=C\C2=[N+](C)c3ccc4ccccc4c3C2(C)C)C(C)(C)c2ccccc21	Jurkat NFkB inh 99.0, Beta apoptosis 100.2 (no result: Calb FLC, Shn3 inh set2) | Jurkat NFkB conf 84.0
N#Cc1cn(C2OC(CO)C(O)C2O)c2ncnc(N)c12 (centres undefined)	none (no result: Calb FLC, 697 NFkB inh, Jurkat NFkB inh, Beta apoptosis)
C[C@]12CC[C@H](O)C[C@H]1CC[C@@H]1[C@@H]2C[C@@H](O)[C@]2(C)[C@@H](C3=CC(=O)OC3)CC[C@]12O	Jurkat NFkB inh 97.6 (no result: Calb FLC) | Jurkat NFkB conf 74.1 | 697 NFkB conf inactive
COc1cc(C2c3cc4c(c(O)c3CC3COC(=O)C32)OCO4)cc(OC)c1OC (centres undefined)	none (no result: Calb FLC, 697 NFkB inh, Jurkat NFkB inh, Beta apoptosis)
CCCC[C@@H](C)C[C@@H](C)C(=O)N(C)[C@@H](CC(C)C)C(=O)N[C@H](C(=O)N(C)[C@H](C(=O)N1C[C@@H](O)C[C@H]1C(=O)N1C(=O)C=C[C@@H]1C)C(C)C)C(C)OC(C)=O (some centres undefined)	Jurkat NFkB inh 90.6 (no result: Calb FLC, Beta apoptosis) | Jurkat NFkB conf 93.3
CC1(C)C(C(=O)N2CCN(c3ccc(Cl)cc3)CC2)C1(C)C	none (no result: Calb FLC)
CSCCC(c1nnnn1C1CCCCC1)N1CCC2(CC1)C(=O)NCN2c1ccccc1 (centres undefined)	none (no result: Calb FLC, 697 NFkB inh, Jurkat NFkB inh, Beta apoptosis)
NC(=O)c1cn(C2OC(CO)C(O)C2O)c2ncnc(N)c12 (centres undefined)	697 NFkB inh 103.7, Jurkat NFkB inh 99.8 (no result: Beta apoptosis) | Jurkat NFkB conf 97.0 | 697 NFkB conf 105.6
COc1cc(C2c3cc4c(cc3CC3COC(=O)C32)OCO4)cc(OC)c1OC (centres undefined)	Jurkat NFkB inh 53.0 (no result: Calb FLC, Beta apoptosis) | Jurkat NFkB conf 49.3
COC(=O)C1CN(C#N)N(c2ccc(Cl)cc2)C12c1ccccc1-c1ccccc12 (centres undefined)	Jurkat NFkB inh 87.4, Shn3 inh set2 96.8, Beta apoptosis 112.0 | Jurkat NFkB conf 59.5

Source: PubChem BioAssay (several laboratories)
